Reference: PubChem BioAssay (NCI)
About 79,000 compounds went through this panel and 15% of them were active in at least one assay; those are over-represented in the sample as a whole. The source made the active and inactive calls. Cut-off read from the data, not from the text of the source: active = growth inhibition above about 70%; inactive = the rest.

Legend:
[1] = NCI Yeast Anticancer Drug Screen. Data for the rad52 strain (AID 147);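 note: 0% = growth of vehicle-treated control cultures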; settings: S. cerevisiae rad52 mutant growth inhibition, stronger effect = higher value
Procedure, shortened: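 DNA repair-defective yeast; compound exposure; growth scored against vehicle controls.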

[2] = NCI Yeast Anticancer Drug Screen. Data for the wt1 strain (AID 149);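 note: 0% = growth of vehicle-treated wt1 cultures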; settings: S. cerevisiae wt1 strain (SPY 50644) growth inhibition, stronger effect = higher value
Procedure, shortened: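 Each compound is tested on wt1 yeast and the loss of growth versus vehicle gives the inhibition value.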

[3] = NCI Yeast Anticancer Drug Screen. Data for the rad50EPP+ strain (AID 151);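 note: 0% = growth of vehicle-treated control cultures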; settings: S. cerevisiae rad50 mutant strain, stronger effect = higher value
Procedure, shortened: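 rad50EPP+ yeast treated with test compounds. Readout: growth vs vehicle control.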

[4] = NCI Yeast Anticancer Drug Screen. Data for the rad50 strain (AID 155);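 note: 0% = growth of vehicle-only cultures of the same strain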; settings: S. cerevisiae rad50 strain growth inhibition, stronger effect = higher value
Procedure, shortened: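 Vehicle-treated cultures provide the reference for the growth inhibition reported for compound-exposed, repair-deficient yeast.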

[5] = NCI Yeast Anticancer Drug Screen. Data for the mec2-1 strain (AID 157); settings: S. cerevisiae mec2-1 strain, stronger effect = higher value
Procedure, shortened: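 Growth inhibition is read against vehicle-treated controls after compound exposure of the mec2-1 yeast strain, which is defective in DNA damage repair or cell cycle control.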

[6] = NCI Yeast Anticancer Drug Screen. Data for the rad14 strain (AID 159);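 note: 0% = growth of vehicle-treated control cultures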; settings: S. cerevisiae rad14 strain growth inhibition, stronger effect = higher value
Procedure, shortened: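 Inhibition of growth is reported for a repair-deficient yeast mutant following compound treatment, calculated relative to cultures that received vehicle.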

[7] = NCI Yeast Anticancer Drug Screen. Data for the sgs1 mgt1 strain (AID 161);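 note: 0% = growth of cultures given vehicle only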; settings: S. cerevisiae sgs1 mgt1 strain, stronger effect = higher value
Procedure, shortened: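 Growth of a repair-deficient yeast mutant was monitored after compound treatment and expressed as inhibition relative to vehicle-treated cultures.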

[8] = NCI Yeast Anticancer Drug Screen. Data for the CLN2oe strain (AID 163);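 note: 0% = growth of vehicle-only control cultures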; settings: S. cerevisiae CLN2oe strain, stronger effect = higher value
Procedure, shortened: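 Compound-treated yeast; growth vs vehicle ctrl = % inhibition. Genetically altered strain (cell-cycle control).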

[9] = NCI Yeast Anticancer Drug Screen. Data for the cln2 rad14 strain (AID 165);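 note: 0% = growth equal to vehicle treated cultures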; settings: S. cerevisiae cln2 rad14 strain, stronger effect = higher value
Procedure, shortened: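 Growth inhibition, relative to vehicle-treated controls, is the read-out. The test organism is a yeast strain with defined genetic alterations, cln2 rad14.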

[10] = NCI Yeast Anticancer Drug Screen. Data for the bub3 strain (AID 167); settings: S. cerevisiae bub3 mutant strain, stronger effect = higher value
Procedure, shortened: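 Mutant yeast screening strain plus compound; vehicle-treated cultures serve as the 0% inhibition reference.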

[11] = NCI Yeast Anticancer Drug Screen. Data for the wt2 strain (AID 169); settings: S. cerevisiae wt2 strain growth inhibition, stronger effect = higher value
Procedure, shortened: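 Compound exposure of yeast; growth compared with vehicle controls; inhibition reported.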

[12] = NCI Yeast Anticancer Drug Screen. Data for the mlh1 strain (AID 171);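 note: 0% = growth of vehicle-treated control cultures of the same strain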; settings: S. cerevisiae mlh1 strain growth inhibition, stronger effect = higher value
Procedure, shortened: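 Compounds are applied to a genetically altered yeast strain, and its growth is compared with that of vehicle-treated cultures to give percent inhibition.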

[13] = NCI Yeast Anticancer Drug Screen. Data for the sgs1 strain (AID 173);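 note: 0% = growth of vehicle-only control cultures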; settings: S. cerevisiae sgs1 mutant, stronger effect = higher value
Procedure, shortened: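 Compounds applied to genetically altered yeast; growth compared with vehicle-treated cultures to give % inhibition.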

[14] = NCI Yeast Anticancer Drug Screen. Data for the mlh1 rad18 strain (AID 175); settings: S. cerevisiae mlh1 rad18 strain growth inhibition, stronger effect = higher value
Procedure, shortened: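 Cells of a genetically altered yeast strain, deficient in DNA damage repair, were treated with compound. Their growth was then compared with that of vehicle-treated cultures to give inhibition.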

[15] = NCI Yeast Anticancer Drug Screen. Data for the rad18 strain (AID 177); settings: S. cerevisiae rad18 mutant growth inhibition, stronger effect = higher value
Procedure, shortened: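 Compounds are applied to a repair-deficient yeast strain, and growth is compared with that of vehicle-treated cultures to give percent inhibition.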

[16] = at 5.0 µM (retest, dose inferred, filed as 0.5)
[17] = at 50.0 µM (retest, dose inferred, filed as 5.0)

Measured: growth inhibition

CCCCCNC(=O)c1c(O)[nH]c(=S)[nH]c1=O
inactive: [1]; at 1.2 µM -6% | [1]; at 3.7 µM -15% | [1]; at 11.0 µM 23% | [2]; at 1.2 µM -3% | [2]; at 3.7 µM 9% | [2]; at 11.0 µM 15% | [2]; at 33.0 µM 68% | [3]; at 1.2 µM -25% | [3]; at 3.7 µM -23% | [3]; at 11.0 µM -16% | [3]; at 33.0 µM 30% | [4]; at 1.2 µM 5% | [4]; at 3.7 µM 14% | [4]; [16] 61% | [4]; at 11.0 µM 64% | [5]; at 1.2 µM -14% | [5]; at 3.7 µM -5% | [5]; [16] 8% | [5]; at 11.0 µM 25% | [6]; at 1.2 µM 16% | [6]; at 3.7 µM 64% | [7]; [16] 26% | [8]; at 1.2 µM 4% | [8]; at 3.7 µM -7% | [8]; at 11.0 µM 2% | [8]; at 33.0 µM 53% | [9]; [16] 6% | [9]; [17] 60% | [9]; at 50.0 µM 61.3% | [10]; at 1.2 µM -17% | [10]; at 3.7 µM -1% | [10]; [16] 65% | [10]; at 11.0 µM 65% | [11]; at 1.2 µM -32% | [11]; at 3.7 µM -1% | [11]; at 11.0 µM 56% | [12]; at 1.2 µM 13% | [12]; at 3.7 µM 46% | [13]; at 1.2 µM -10% | [13]; at 3.7 µM 0% | [14]; [16] 42% | [14]; [17] 47% | [15]; at 1.2 µM -12% | [15]; at 3.7 µM 2% | [15]; at 11.0 µM 45%
active: [1]; at 33.0 µM 89% | [1]; at 100.0 µM 94% | [2]; at 100.0 µM 88% | [3]; at 100.0 µM 78% | [4]; at 33.0 µM 95% | [4]; [17] 93% | [4]; at 50.0 µM 88.1% | [4]; at 100.0 µM 96% | [5]; at 33.0 µM 87% | [5]; [17] 92% | [5]; at 50.0 µM 87.7% | [5]; at 100.0 µM 92% | [6]; at 11.0 µM 91% | [6]; at 33.0 µM 96% | [6]; at 100.0 µM 96% | [7]; [17] 87% | [7]; at 50.0 µM 92.2% | [8]; at 100.0 µM 83% | [10]; at 33.0 µM 87% | [10]; [17] 94% | [10]; at 50.0 µM 88.6% | [10]; at 100.0 µM 93% | [11]; at 33.0 µM 91% | [11]; at 100.0 µM 94% | [12]; at 11.0 µM 90% | [12]; at 33.0 µM 96% | [12]; at 100.0 µM 96% | [13]; at 11.0 µM 79% | [13]; at 33.0 µM 94% | [13]; at 100.0 µM 96% | [14]; at 50.0 µM 90.1% | [15]; at 33.0 µM 86% | [15]; at 100.0 µM 94%

COc1cccc2c1C(=O)c1c(O)c3c(c(O)c1C2=O)C[C@@](O)(/C(C)=N\O)C[C@@H]3OC1CC(N)C(O)C(C)O1 (stereo partly specified)
active: [1]; at 33.0 µM 84% | [1]; at 100.0 µM 90% | [3]; at 33.0 µM 82% | [3]; at 100.0 µM 89% | [4]; at 11.0 µM 79% | [4]; at 33.0 µM 89% | [4]; [17] 93% | [4]; at 50.0 µM 91.6% | [4]; at 100.0 µM 93% | [15]; at 100.0 µM 75%
inactive: [1]; at 1.2 µM 8% | [1]; at 3.7 µM 27% | [1]; at 11.0 µM 61% | [2]; at 1.2 µM 6% | [2]; at 3.7 µM 1% | [2]; at 11.0 µM 8% | [2]; at 33.0 µM 19% | [2]; at 100.0 µM 29% | [3]; at 1.2 µM 7% | [3]; at 3.7 µM 29% | [3]; at 11.0 µM 63% | [4]; at 1.2 µM 13% | [4]; at 3.7 µM 52% | [4]; [16] 22% | [5]; at 1.2 µM -2% | [5]; at 3.7 µM 3% | [5]; [16] 0% | [5]; at 11.0 µM 14% | [5]; at 33.0 µM 27% | [5]; [17] -14% | [5]; at 50.0 µM 5.75% | [5]; at 100.0 µM 38% | [6]; at 1.2 µM 1% | [6]; at 3.7 µM 3% | [6]; at 11.0 µM 8% | [6]; at 33.0 µM 29% | [6]; at 100.0 µM 63% | [7]; [16] -5% | [7]; [17] 26% | [7]; at 50.0 µM -9.9% | [8]; at 1.2 µM -1% | [8]; at 3.7 µM 2% | [8]; at 11.0 µM 8% | [8]; at 33.0 µM 13% | [8]; at 100.0 µM 44% | [9]; [16] 3% | [9]; [17] 18% | [9]; at 50.0 µM 26.2% | [10]; at 1.2 µM -2% | [10]; at 3.7 µM 0% | [10]; [16] 35% | [10]; at 11.0 µM 5% | [10]; at 33.0 µM 25% | [10]; [17] 18% | [10]; at 50.0 µM -23.6% | [10]; at 100.0 µM 47% | [11]; at 1.2 µM 0% | [11]; at 3.7 µM 1% | [11]; at 11.0 µM 12% | [11]; at 33.0 µM 25% | [11]; at 100.0 µM 37% | [12]; at 1.2 µM 1% | [12]; at 3.7 µM -1% | [12]; at 11.0 µM 11% | [12]; at 33.0 µM 26% | [12]; at 100.0 µM 49% | [13]; at 1.2 µM 0% | [13]; at 3.7 µM 5% | [13]; at 11.0 µM 15% | [13]; at 33.0 µM 29% | [13]; at 100.0 µM 48% | [14]; [16] 9% | [14]; [17] 46% | [14]; at 50.0 µM 13.8% | [15]; at 1.2 µM 3% | [15]; at 3.7 µM 10% | [15]; at 11.0 µM 20% | [15]; at 33.0 µM 43%

CC1CCCN(CCc2ccccc2)CC1 (stereo unspecified)
active: [7]; [17] 76% | [10]; [17] 83%
inactive: [1]; at 1.2 µM 1% | [1]; at 3.7 µM 4% | [1]; at 11.0 µM 11% | [1]; at 33.0 µM 16% | [1]; at 100.0 µM 26% | [2]; at 1.2 µM 2% | [2]; at 3.7 µM 8% | [2]; at 11.0 µM 8% | [2]; at 33.0 µM 7% | [2]; at 100.0 µM 5% | [3]; at 1.2 µM 2% | [3]; at 3.7 µM 3% | [3]; at 11.0 µM 4% | [3]; at 33.0 µM 4% | [3]; at 100.0 µM 5% | [4]; at 1.2 µM 1% | [4]; at 3.7 µM 6% | [4]; [16] -8% | [4]; at 11.0 µM 10% | [4]; at 33.0 µM 13% | [4]; [17] 66% | [4]; at 50.0 µM 17.4% | [4]; at 100.0 µM 14% | [5]; at 1.2 µM 0% | [5]; at 3.7 µM 8% | [5]; [16] -13% | [5]; at 11.0 µM 12% | [5]; at 33.0 µM 15% | [5]; [17] 11% | [5]; at 50.0 µM 20.9% | [5]; at 100.0 µM 22% | [6]; at 1.2 µM 2% | [6]; at 3.7 µM 14% | [6]; at 11.0 µM 29% | [6]; at 33.0 µM 33% | [6]; at 100.0 µM 31% | [7]; [16] 13% | [7]; at 50.0 µM 28.8% | [8]; at 1.2 µM -5% | [8]; at 3.7 µM -8% | [8]; at 11.0 µM 18% | [8]; at 33.0 µM 30% | [8]; at 100.0 µM 43% | [9]; [16] 5% | [9]; [17] 37% | [9]; at 50.0 µM 58.6% | [10]; at 1.2 µM -3% | [10]; at 3.7 µM 0% | [10]; [16] 2% | [10]; at 11.0 µM 9% | [10]; at 33.0 µM 21% | [10]; at 50.0 µM 46.6% | [10]; at 100.0 µM 25% | [11]; at 1.2 µM 2% | [11]; at 3.7 µM 4% | [11]; at 11.0 µM 6% | [11]; at 33.0 µM 8% | [11]; at 100.0 µM 10%
